For 46 compounds, largest response in the series, negative = inhibition and Potency results are on record in PubChem BioAssay AID1490 (National Center for Advancing Translational Sciences (NCATS), 2009).

SMILES strings stand for the structures. The whole screen tested about 310,000 compounds, of which about 11,000 (3.5%) were called active. About 4% were inconclusive and are not listed. Only a selection was taken, and actives are over-represented in it overall. Values without a mark were called inactive. Calls follow the shape of the dose curve; as a rule, active = well fitted inhibition curve with a large enough effect; inconclusive = small, poorly fitted or top-dose-only effect, or another doubt; inactive = no such curve, though single readings can be large or run the other way.
Potency is read from the fitted curve at half-maximal effect.

This assay has as its target 4'-phosphopantetheinyl transferase ffp (Bacillus subtilis) (UniProt Q9F4F7). Description: qHTS Assay for Inhibitors of Bacillus subtilis Sfp phosphopantetheinyl transferase (PPTase).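 Also: the enzyme is Sfp with the accession as filed and its product quenches rhodamine fluorescence.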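 As to largest response in the series, negative = inhibition: 0% = enzyme reaction without inhibitor and -100% = no enzyme wells.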 To be noted: Biochemical Sfp PPTase activity. In outline:
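After 15 min at room temperature with compound, 15 nM Sfp received 5 uM rhodamine-CoA plus 12.5 uM BHQ-2-ybbR (50 mM Hepes pH 7.6, 10 mM MgCl2). Rate came from the fluorescence difference over 30 min, ex 525/em 598 nm.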
On the technique in general: Quantitative high-throughput screening tests each substance at several concentrations.
Take `CC1(C)Cc2ccccc2-c2[nH]c(=S)[nH]c(=O)c21`: the largest response in the series, negative = inhibition is 2.54%.

Take `O=C(c1ccccc1F)N(Cc1ccccc1)Cc1ccccc1`: the largest response in the series, negative = inhibition is 9.85%.

Consider `CC(C)(C)C(=O)NC(NC(=S)Nc1ccc(S(N)(=O)=O)cc1)C(Cl)(Cl)Cl` (stereo unspecified), for which the largest response in the series, negative = inhibition is 7.73%.

`Cc1cc(C)nc(NNC2=CC(=O)CC(C)(C)C2)n1`: the Potency is 22.4 µM (active).

For the compound `CCOC(=O)C1CCN(S(=O)(=O)c2c(C)noc2C)CC1`, the largest response in the series, negative = inhibition was 0.623%.

Regarding `CS(=O)(=O)c1sc(C(=O)NC(=S)Nc2ccc(OC(F)(F)F)cc2)c2c1C=CCC2`, the Potency is 44.7 µM (active).

Consider `CC(C)Cn1c(=O)c2ccccc2n2c(CCC(=O)NCc3ccccn3)nnc12`, for which the largest response in the series, negative = inhibition is 15.4%.

As to `Cn1c2ccccc2c(=O)c2c(=O)n(Cc3ccco3)c(COc3ccccc3)nc21`, the Potency is 8.91 µM (active).

Consider `CN(C)c1ccc(NC(=O)CN2C3CCCC2CC(NC(=O)c2ccccc2)C3)cc1` (stereo unspecified), for which the largest response in the series, negative = inhibition is -10%.

Take `CCC(C)NC(=O)C1c2ccccc2C(=O)N1Cc1ccccc1` (stereo unspecified): the largest response in the series, negative = inhibition is 0.907%.

Consider `CSC(=S)N/N=C/c1c[nH]c2ccccc12`, for which the largest response in the series, negative = inhibition is 7.95%.

For `CN(Cc1ccco1)c1ncncc1-c1ccoc1`, the Potency was 79.4 µM (active).

Take `Cn1c(CC(=O)Nc2ccc(F)cc2)nnc1SCC(=O)NC1CCCCC1`: the largest response in the series, negative = inhibition is 16%.

With `Cc1ccccc1NC(=O)CN1C(=O)N/C(=C\c2cccn2-c2cccc(C(=O)O)c2)C1=O`, the Potency is 20 µM (active).

On to `CSc1ncccc1C(=O)NC1CCCCCC1`, for which the largest response in the series, negative = inhibition is 8.17%.

As for `CN(Cc1ccccc1)C(=O)CSc1nc2ccccc2[nH]1`, the largest response in the series, negative = inhibition is 9.63%.

As to `OCC(CO)NC1C[C@](O)(CO)[C@@H](O)[C@H](O)[C@H]1O` (stereo partly specified), the largest response in the series, negative = inhibition was 7.78%.

Regarding `CCC(c1nnnn1C1CCCC1)N1CCN(C(=O)c2ccco2)CC1` (stereo unspecified), the largest response in the series, negative = inhibition was 6.92%.

For the compound `Nc1ccccc1Sc1ccc(C(F)(F)F)cc1[N+](=O)[O-]`, the largest response in the series, negative = inhibition was 4.01%.

Consider `Cc1cc(C)c(S(=O)(=O)N(C)CC(=O)NCC2CCCO2)c(C)c1` (stereo unspecified), for which the largest response in the series, negative = inhibition was 16.6%.

Consider `O=C(/C=C/c1ccc(Cl)cc1Cl)NCc1ccco1`, for which the largest response in the series, negative = inhibition was -1.31%.

As to `CCOC(=O)C1=C(C)N=C2c3ccccc3C(=O)C2C1c1ccc(Br)cc1` (stereo unspecified), the largest response in the series, negative = inhibition was 10.1%.

For `Cc1ccc(C(=O)Nc2sc(Cc3ccc4c(c3)OCO4)c(C)c2C(N)=O)cc1`, the largest response in the series, negative = inhibition is -3.41%.

Regarding `COc1cc(CN2CCN(Cc3ccc(C)cc3)CC2)c([N+](=O)[O-])cc1OC`, the Potency is 56.2 µM (active).

Turning to `Cn1c(CSCC(=O)Nc2ccccc2)nnc1SCc1ccccc1`, the largest response in the series, negative = inhibition was -1.75%.

Take `CC(=O)c1sc(NC(=O)C2=NN(c3ccccc3)C(=O)CC2)nc1C`: the Potency was 79.4 µM (active).

As to `COC(=O)c1ccc(OC(=O)c2cnccn2)cc1`, the largest response in the series, negative = inhibition is -8.15%.

Regarding `COc1ccc(C(=O)Nc2c(Cl)cc(Cl)cc2C(=O)N2CCC(C)CC2)cc1`, the largest response in the series, negative = inhibition is 11.9%.

Turning to `CC(=O)c1c(-c2ccccc2)c2ccccc2[nH]c1=O`, the largest response in the series, negative = inhibition was 28.5%.

As to `CCOC(=O)CSc1nccc(N(C)C)c1C#N`, the largest response in the series, negative = inhibition was -4.04%.

As for `COCCNC(=O)Nc1ccc2nc(-c3ccco3)c(-c3ccco3)nc2c1`, the Potency is 4.47 µM (active).

As for `CC[C@H](C)[C@H](NC(=O)[C@H](Cc1cnc[nH]1)NC(=O)[C@@H](N)CCC(=O)O)C(=O)N1CCC[C@H]1C(=O)N[C@@H](C)C(=O)O`, the largest response in the series, negative = inhibition is 3.28%.

On to `Cc1cccc(NC(=O)N2CCCCCC2)c1C`, for which the largest response in the series, negative = inhibition is 3.74%.

With `NCCCNCCCCN(CCCN)/[N+]([O-])=N/O`, the largest response in the series, negative = inhibition was -7.71%.

Take `CCOc1ccc(N/C(N)=N/c2nc(C)c(C)c(=O)[nH]2)cc1`: the largest response in the series, negative = inhibition was 12.8%.

Take `COc1ccc(-c2nn(-c3ccccc3)cc2/C=C2/SC(=S)N(CCCC(=O)O)C2=O)c(C)c1`: the Potency was 56.2 µM (active).

`CCN(CC)S(=O)(=O)c1ccc(N2CCN(C)CC2)c(NC(=O)Nc2ccccc2F)c1`: the largest response in the series, negative = inhibition is 9.85%.

For `COc1cc(C(=O)NCc2cc3cc(Cl)ccc3n2C)cc(OC)c1OC`, the largest response in the series, negative = inhibition was 9.69%.

Turning to `O=C(CN1CCOCC1)N/N=C/c1ccc(-c2ccc(Br)cc2)o1`, the largest response in the series, negative = inhibition was -29.3%.

Regarding `Cc1ccc(S(=O)(=O)N/N=C\c2cc3c(cc2[N+](=O)[O-])OCO3)cc1`, the largest response in the series, negative = inhibition was -17.6%.

With `CCCOc1ccc(CNC(=O)C2CCN(c3nn4c(=O)cc(C)nc4s3)CC2)cc1`, the largest response in the series, negative = inhibition was 7.3%.

On to `COC(=O)Nc1ccc(S(=O)(=O)Nc2cc(OC)nc(OC)n2)cc1`, for which the largest response in the series, negative = inhibition was -10.4%.

Turning to `Cc1ccc(S(=O)(=O)N2CCC3(CC2)OCCO3)c(C)c1`, the largest response in the series, negative = inhibition was 19.7%.

As to `COc1ccc(/C=N/NC(=O)c2cccc(C(F)(F)F)c2)cc1`, the largest response in the series, negative = inhibition is -22%.

Take `CNc1nc(-c2ccccc2)cc(-c2ccccc2)n1`: the largest response in the series, negative = inhibition was -1.57%.

Turning to `O=C(CC1Nc2ccccc2NC1=O)Nc1ccccc1NC(=O)CC1Nc2ccccc2NC1=O` (stereo unspecified), the largest response in the series, negative = inhibition was -13.5%.
